# Screens as filed in PubChem.
# In the library only some 6.2% were active in any assay of this set; here they are far more common.
# Luc counter = blocks Kinase-Glo luciferase, a counter-screen artifact | Q27757 | Potency, µM (doses to about 38.3 µM), for inactives: at the top dose activity change, negative = inhibition, most hits filed as inhibitors | 200,000 tested, 0.28% active | Kinase-Glo luciferase, ATP luminescence, 8 min; note: nearly all actives have a fitted effect of over 60% in size
#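 Light output from Kinase-Glo luciferase with luciferin and 10 uM ATP in 50 mM imidazole pH 7.2, KCl, MgCl2, Tween 20, BSA; compound pin-delivered, 8-min ambient incubation, then luminescence read.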
# RORgamma inh = inhibitors of mouse ROR gamma transcriptional activity; Drosophila S2 Gal4-RORgamma UAS-luciferase reporter, 20 h; Potency, µM (titrated, usually from 53.6 µM), for inactives: at the highest dose activity change, negative = inhibition, hits mostly inhibitors; 310,000 tested, 5.4% active; AID 2551; note: nearly all actives have a fitted effect of over 60% in size
# Target sequence (P51450 whole entry, looked up, the tested form may be a part): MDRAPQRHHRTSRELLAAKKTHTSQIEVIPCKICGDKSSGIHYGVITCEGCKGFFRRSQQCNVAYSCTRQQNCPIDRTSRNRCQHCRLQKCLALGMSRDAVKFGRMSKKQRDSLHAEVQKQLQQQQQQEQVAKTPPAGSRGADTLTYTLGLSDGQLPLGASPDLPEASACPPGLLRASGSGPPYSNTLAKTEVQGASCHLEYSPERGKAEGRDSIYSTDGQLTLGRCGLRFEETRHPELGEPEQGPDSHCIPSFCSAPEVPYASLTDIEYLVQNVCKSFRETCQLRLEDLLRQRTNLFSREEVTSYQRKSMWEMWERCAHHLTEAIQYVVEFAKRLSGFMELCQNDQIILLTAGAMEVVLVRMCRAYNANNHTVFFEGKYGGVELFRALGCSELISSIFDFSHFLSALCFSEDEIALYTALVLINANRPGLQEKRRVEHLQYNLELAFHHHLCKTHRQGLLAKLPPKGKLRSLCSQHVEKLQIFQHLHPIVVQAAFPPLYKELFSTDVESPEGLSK
#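 Compounds are pin-transferred onto Drosophila Schneider cells expressing a copper-inducible Gal4–ROR gamma transactivation domain fusion. After 1 hr, copper sulfate is added to 700 uM final; luciferase is read 20 hr later.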
# Gal4-VP16 FLuc = inhibits Gal4-VP16 luciferase reporter, ROR gamma counter-screen; AID 2546; Drosophila S2 Gal4-VP16 UAS-luciferase, luminescence, 20 h; 310,000 tested, 3.5% active; Potency, µM (titrated, usually from 53.6 µM), without a hit: at the top dose activity, negative = inhibition, actives largely listed as inhibitors;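 note: Gal4-VP16 expression switched on by copper sulfate through the metallothionein promoter; nearly all actives have a fitted effect of over 50% in size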
# Starred values were filed as active, the others as inactive; ? = inconclusive; . = no result given; [ ] = remark or other dose. Calls come from the whole dose curve; as a rule, active = well fitted curve in the direction sought with a large enough effect; inconclusive = small, poorly fitted or top-dose-only effect, or another doubt; inactive = no such curve, though single readings can be large; an effect the other way counts as inactive or inconclusive. % is set by controls: 0 for no effect and ±100 for the full control effect; potency is the fitted concentration of half-maximal effect.
SMILES,Luc counter,RORgamma inh,Gal4-VP16 FLuc
O=C(CN1C(=O)NC2(CCCC2)C1=O)OCc1cc(=O)n2cc(Br)ccc2n1,.,3.16µM*,-92.6%
COc1ccc(NC(=O)CC2SC(=Nc3ccccc3)NC2=O)cc1 (stereo not given),-5.0%,?,?
COc1ccc(-c2nnc(NC(=O)CSc3ccccc3)s2)cc1OC,0.1%,?,22.4µM*
Cc1cccc(-c2nnc(SCC(=O)N3CCCC3)o2)c1,.,-29.1%,-3.6%
Nc1cc(C(F)(F)F)cc2c1SCC(=O)N2,0.0%,-12.5%,-8.0%
O=S(=O)(Nc1ccc(OC(F)F)cc1)c1ccc(-c2ccon2)s1,.,44.5%,-2.5%
[O-]/C(=C(\C(=S)NCc1ccco1)[n+]1ccccc1)c1ccccc1Br,-1.8%,22.4µM*,10.1%
C(=N\Nc1nc2ccccc2s1)/c1cccs1,-1.3%,1.26µM*,3.16µM*
Cc1cccc(C(=O)NCCCNC(=O)c2ccc(C)nc2)c1,.,-3.8%,-10.2%
COC(=O)c1ccc(C(=O)N(Cc2ccccc2)c2ccccc2)cc1,.,?,-3.5%
CCn1c(C)nc2cc(C(=O)N/N=C/c3ccc(OC)cc3)ccc21,-4.6%,21.2%,-8.3%
O=[N+]([O-])c1ccc(P(=O)(Cc2ccccc2)c2ccccc2O)cc1 (stereo not given),.,-1.6%,-0.4%
COc1ccc2oc(=O)c(C(=O)NCc3ccco3)cc2c1,-2.4%,15.6%,?
Cc1ccc(-c2nnn(CC(=O)Nc3nnc(C(C)C)s3)n2)cc1,-1.9%,29.5%,8.0%
Cc1cc(C)cc(SCc2noc(C(=O)NC(C)C)c2C(=O)NC(C)C)c1,.,-20.1%,-2.1%
CCNc1ncc2nc(-c3ccc(OC)cc3)c(=O)n(CCOC)c2n1,.,-10.9%,-5.6%
COc1ccc(N2C(=O)CC(Sc3n[nH]c(-c4cccc(C)c4)n3)C2=O)cc1 (stereo not given),.,22.7%,?
COc1ccccc1/C=C/C(=O)NC(=S)NC(C)C,0.7%,?,-4.1%
O=C(CN1CCN(S(=O)(=O)c2ccccc2[N+](=O)[O-])CC1)NC(=O)NCc1ccco1,-2.2%,7.4%,0.9%
Cc1cnc(C(=O)Nc2cc(S(=O)(=O)N3CCOCC3)ccc2N2CCN(C)CC2)cn1,-0.4%,17.3%,1.6%
CCOc1ccc(NC(=O)c2ccco2)c([N+](=O)[O-])c1,0.1%,29.3%[10 µM],-2.6%
CCc1c(C(=O)Nc2ccccc2C(N)=O)csc1C,.,-11.2%,-14.7%
COCC(=O)N1CCC(Oc2ccc(C(=O)N3C[C@@H](C)O[C@@H](C)C3)cc2)CC1,.,8.7%,15.8%
S=c1[nH]nc(-c2ccc(Cl)cc2)n1/N=C/c1ccco1,.,3.16µM*,?
c1ccc(NC2=NCCN2CC2CCCC2)cc1,.,-1.9%,-2.9%
SMILES,Luc counter,RORgamma inh,Gal4-VP16 FLuc
COc1ccc(-c2nn(-c3ccccc3)cc2/C=N/NC(=O)c2ccc(Br)o2)cc1,-1.6%,1.26µM*,3.98µM*
Cc1cccc(N2CCN(C(=O)C3CCN(c4nnc(-n5cccc5)s4)CC3)CC2C)c1 (stereo not given),3.6%,4.5%,?
N#Cc1ccc(C(=O)NC2CCCc3ccccc32)cc1 (stereo not given),-1.2%,17.3%,14.4%
CNC(=O)C1CCC(=O)N1Cc1ccccc1Cl (stereo not given),-2.6%,7.7%,8.2%
CCc1cccc(CC)c1NC(=S)NCCc1c(C)[nH]c2ccccc12,1.0%,?,7.08µM*
CCCCn1nc(C(=O)Nc2cc(S(=O)(=O)N(C)C)ccc2C)c2ccccc2c1=O,.,-0.8%,-2.2%
CCN1CCCC1Cn1c(-c2ccccc2)nc2c(N(CCOC)CCOC)nc(C)nc21 (stereo not given),-3.6%,-20.2%,-1.7%
CC(=O)NC1CCCc2c1cnn2-c1ccc(C(C)(C)C)cc1 (stereo not given),.,?,-29.1%
O=C(NN=C1CCCC1)c1cc(-c2ccc(F)cc2)nc2ccccc12,-2.9%,?,0.6%
CCOC(=O)Cc1cc(=O)n2[nH]c(C)c(-c3ccccc3)c2n1,-0.3%,12.6µM*,?
COC(=O)c1ccc(NC(=O)c2cc[n+](Cc3ccccc3)cc2)cc1,.,-13.0%,-9.6%
COc1ccccc1NS(=O)(=O)c1cccc(C(=O)OCC(=O)Nc2cc(C)on2)c1,-0.2%,11.2µM*,-24.6%
C=CCn1c(COc2ccccc2)nnc1SCC(=O)N/N=C/c1ccc(C)cc1,-4.4%,0.1%,-0.1%
Cc1cccc(/C=N/n2c(-c3ccccc3)n[nH]c2=S)c1O,.,-38.2%,?
COc1ccc(N2C(=O)CC(Sc3nc(C)cc(C)n3)C2=O)cc1OC (stereo not given),.,-2.6%[1.91 µM],?
COc1ccc(C/C(N)=N/OC(=O)C(c2ccccc2)c2ccccc2)cc1OC,.,24.4%,?
CC(NC(=O)c1cc(COc2ccccc2)on1)c1nccs1 (stereo not given),.,-9.5%,-0.4%
Cc1cc2ccccc2n1CCNC(=O)c1ccccc1,-8.3%,4.47µM*,2.51µM*
CON(C)c1nc(OCCNC(=O)OCc2ccc(Cl)cc2Cl)nc(N(C)C)n1,-0.6%,18.4%,-4.0%
CC1=NN(C(=O)CCc2ccccc2)C(O)(c2ccncc2)C1 (stereo not given),-0.3%,1.78µM*,?
COc1ccc(C(=O)NC(=S)Nc2ccc(Cl)c(C(=O)O)c2)cc1,-1.1%,-10.1%,?
O=C(NN1C(=O)c2ccccc2NC1c1ccco1)c1ccc([N+](=O)[O-])cc1 (stereo not given),0.8%,23.0%,14.7%
COc1ccc(-n2[nH]c3c4c(ncc3c2=O)CCCCC4)cc1,2.2%[39.9 µM],2.6%,-10.4%
COc1cc(C(c2c(C)[nH][nH]c2=O)c2c(C)[nH][nH]c2=O)ccc1OCc1ccc([N+](=O)[O-])cc1,20.0%,6.31µM*,?
CCCn1c(CNC(=O)c2cccs2)nc2ccccc21,19.6%,?,-2.4%
SMILES,Luc counter,RORgamma inh,Gal4-VP16 FLuc
CC(C)c1nnc(NC(=O)c2cccc(-n3cnnn3)c2)s1,1.8%,28.2%,5.3%
CC(C)=NO[C@@H](C)c1cn([C@@H]2COC[C@@H]2O)nn1,.,0.6%[10 µM],-5.7%[10 µM]
S=C1SCN(Cc2cccnc2)CN1Cc1ccccc1,5.4%,3.16µM*,6.31µM*
CC(=O)Nc1ccc(NC(=O)C(C)OC(=O)/C=C/c2cn(-c3ccccc3)nc2-c2cccnc2)cc1 (stereo not given),-0.1%,12.6µM*,?
N=C1SC(c2ccccc2)C(=O)N1c1ncc(Cc2ccccc2)s1 (stereo not given),-1.8%,7.08µM*,7.94µM*
CCOC(=O)Cc1csc(SCC(=O)c2c(N)n(CC(C)C)c(=O)n(C)c2=O)n1,12.6%,?,10µM*
CCn1c(=O)c(C(=O)NCc2ccccn2)c(O)c2ccccc21,-2.5%,3.16µM*,7.08µM*
Cc1ccc(S(=O)(=O)N2CCCCC2)cc1NC(=O)COC(=O)Cc1cccc2ccccc12,-0.6%,?,-12.9%
COc1ccc(C(=S)Nc2ccc(C)cc2)cc1,-2.2%,12.6µM*,13.4%
CCc1ccc(Nc2nc(N)nc(CSc3nc4ccccc4s3)n2)cc1,3.4%,12.6µM*,?
